# Source: PubChem (National Center for Advancing Translational Sciences (NCATS))
# Sampled rows, rich in hits. Any-hit rate of the full collection: about 7.4%.
# FLuc modulator = inhibits or activates purified firefly luciferase, miR-21 counter-screen | AID 588342 | 360,000 compounds, 6.9% hits | P08659 | purified FLuc, Km substrates, luminescence inhibition | Potency, µM (top dose mostly 57.5 µM), without a hit: top-dose activity change, negative = inhibition, usual class: inhibitors;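 note: plate controls were vehicle for no effect and reference inhibitor for full effect; nearly all actives have a fitted effect of over 55% in size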
# Target sequence (P08659 whole entry, looked up): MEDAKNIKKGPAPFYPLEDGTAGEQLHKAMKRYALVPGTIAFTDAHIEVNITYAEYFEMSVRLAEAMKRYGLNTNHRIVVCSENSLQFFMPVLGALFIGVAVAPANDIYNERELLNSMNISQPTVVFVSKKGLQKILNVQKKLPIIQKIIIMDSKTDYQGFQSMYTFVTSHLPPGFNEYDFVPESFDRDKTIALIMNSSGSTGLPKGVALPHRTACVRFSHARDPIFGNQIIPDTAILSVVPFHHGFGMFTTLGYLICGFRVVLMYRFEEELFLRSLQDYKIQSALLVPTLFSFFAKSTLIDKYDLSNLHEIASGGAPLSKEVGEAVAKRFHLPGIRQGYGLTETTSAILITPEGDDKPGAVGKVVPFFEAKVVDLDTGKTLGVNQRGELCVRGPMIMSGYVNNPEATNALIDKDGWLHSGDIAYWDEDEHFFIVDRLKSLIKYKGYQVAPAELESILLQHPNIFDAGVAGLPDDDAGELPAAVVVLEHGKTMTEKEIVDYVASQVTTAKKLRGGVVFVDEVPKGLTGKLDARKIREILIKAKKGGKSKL
#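 Purified P. pyralis luciferase (10nM final) with 10uM D-luciferin and 10uM ATP (Km levels) in 50mM Tris acetate pH 7.5, 10mM Mg acetate, 0.01% Tween-20, 0.05% BSA; qHTS 6-point titration, ~60 µM downward; luminescence read.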
# NPC1 promoter act = activators of NPC1 promoter; Huh7 NPC1 promoter luciferase reporter, 24 h; Potency, µM (titrated, usually from 9.22 µM), inactives show top-dose activation, hits mostly activators; 320,000 compounds, 2.4% hits; AID 485313; note: % of control where 0% means no effect; nearly all actives have a fitted effect of over 60% in size
#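 In 1536-well qHTS, Huh7 cells harboring an NPC1 promoter–luciferase construct received compound for 24 h; activation was quantified by luminescence following luciferase reagent addition.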
# ELG1 genotoxic = genotoxicity induction in ELG1-luciferase HEK293T cells. HEK293T ELG1-luciferase reporter, luminescence, 16 h. Potency, µM (titrated, usually from 46 µM), for inactives: top-dose activity change, positive = activation, hits mostly activators. AID 504466. 330,000 compounds, 1.3% hits; note: % of control where 0% means no effect; nearly all actives have a fitted effect of over 60% in size
#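 Cells (2,000/well) expressing the ELG1-luciferase fusion are dosed by pin tool and kept 16 hr at 37 °C, 5% CO2. Signal comes from ONE-Glo luciferase reagent after 30 min at room temperature.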
# Luc counter = blocks Kinase-Glo luciferase, a counter-screen artifact. Potency, µM (doses to about 38.3 µM), for the others: top-dose activity change, negative = inhibition, usual class: inhibitors. Kinase-Glo luciferase, ATP luminescence, 8 min. Q27757. 200,000 compounds, 0.28% hits. AID 1379; note: % is set by controls: 0 for no effect and ±100 for the full control effect; nearly all actives have a fitted effect of over 60% in size
#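 Light output from Kinase-Glo luciferase with luciferin and 10 uM ATP in 50 mM imidazole pH 7.2, KCl, MgCl2, Tween 20, BSA; compound pin-delivered, 8-min ambient incubation, then luminescence read.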
# SMN2 splice enh = SMN2 splice variant enhancement | HEK293 SMN2-luciferase splicing reporter, luminescence, 30-36 h | Potency, µM (doses to about 46.1 µM), for inactives: at the highest dose activity change, positive = activation, actives largely listed as activators | 210,000 compounds, 2.8% hits | AID 1458; note: % of control where 0% means no effect; nearly all actives have a fitted effect of over 55% in size
#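 qHTS luciferase splicing reporter: luminescence rises when SMN2 exon 7 is included in transfected HEK293 cells. Compound exposure lasted 30-36 h at 37C, with 4.5 mM final sodium butyrate as control, followed by a ONE-Glo read.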
# Rab9 promoter act = activators of Rab9 promoter | Huh7 Rab9 promoter-luciferase reporter, luminescence, 24 h | Potency, µM (highest dose often 9.22 µM), without a hit: at the top dose activation, negative = inhibition, most hits filed as activators | 320,000 compounds, 2.8% hits | AID 485297; note: % of control where 0% means no effect; nearly all actives have a fitted effect of over 60% in size
#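 Luminescence from Amplite-detected luciferase (10 minutes, ambient) reports Rab9 promoter activation. Before that, stable Rab9-luciferase Huh7 cells (1500/well, reduced-serum OP-MEM I plus 10% FBS) were exposed to compound for 24 hours at 37C.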
# Starred values were filed as active, the others as inactive; u = inconclusive; x = not tested or not shown; [ ] = another dose, or the depositor's remark. Calls come from the whole dose curve; as a rule, active = well fitted curve in the direction sought with a large enough effect; inconclusive = small, poorly fitted or top-dose-only effect, or another doubt; inactive = no such curve, though single readings can be large; an effect the other way counts as inactive or inconclusive. Potency is the fitted concentration of half-maximal effect.
SMILES,FLuc modulator,NPC1 promoter act,ELG1 genotoxic,Luc counter,SMN2 splice enh,Rab9 promoter act
NNc1nc2c(-c3ccc(F)cc3)nnn2c2ccccc12,4.8µM*,4µM*,u,u,5µM*,2.8µM*
Cc1ccc2sc(NC(=O)c3cccc(N4C(=O)CCC4=O)c3)nc2c1C,1.9µM*,17%,2%,x,x,11%
COc1ccc(-c2nc(SCC(=O)Nc3cc(C)on3)n[nH]2)cc1,21µM*,0%,11%,-4%,-11%,1%
Cc1oc(/N=C/c2ccc(Cl)cc2)c(C#N)c1C,11µM*,9%,-1%,-3%,21%,-12%
O=C(O)/C=C/c1ccccc1[N+](=O)[O-],3%,-4%,-2%,x,x,2%
CC(=O)Nc1ccc(N=Cc2c(O)ccc3ccccc23)cc1,u,1%,0%,x,x,14%
CN1C(=O)/C(=N/OC(=O)c2ccccc2)c2ccccc21,7.6µM*,-5%,0%,-1%,-8%,-3%
O=C(O)CCC(=O)N1CCCC1C(=O)O (stereo not given),x,2%[46.1 µM],x,-8%,-12%,-4%[46.1 µM]
O=c1c2oc3ccccc3c2n(Cc2ccccc2Cl)c(=O)n1Cc1ccc2c(c1)OCO2,-7%,x,x,x,x,x
CCOc1cc(/C=N/NC(=O)CSc2cccc3cccnc23)ccc1O,-12%,-2%,-6%,1%,18%,-4%
S=C(N=Nc1ccccc1)NNc1ccccc1,19µM*,-2%,15%,-7%,u,-1%
CCOc1ccc(-c2cc(C(=O)NCCCN3CCOCC3)c3ccccc3n2)cc1,8.5µM*,15%,2%,x,x,1%
O=C(CCC1N=C2c3ccccc3N=C(SCc3ccccc3F)N2C1=O)NCc1ccccc1 (stereo not given),4%,x,x,x,x,x
Brc1ccc(-c2ccc(/C=N/Nc3nc4ccccc4[nH]3)o2)cc1,0.85µM*,u,u,u,7.9µM*,u
COC(=O)c1ccc(Nc2nnc(-c3ccc(C)c(S(=O)(=O)N4CCN(C)CC4)c3)c3ccccc23)cc1,u,x,x,x,-11%,x
O=C(O)c1cc2c(cc1S(=O)(=O)O)[C@H]1[C@@H](C3[C@H]2[C@@]2(Cl)C(Cl)=C(Cl)C3(Cl)C2(Cl)Cl)[C@]2(Cl)C(Cl)=C(Cl)C1(Cl)C2(Cl)Cl (stereo not given in full),x,x,x,-21%[7.66 µM],-4%[9.22 µM],x
CCCCSc1nnc(-c2ccc(C)cc2)n1C,u,4µM*,3%,-4%,u,3.5µM*
O=C1CCCc2nc(N3CCN(C(=O)c4ccco4)CC3)ncc21,27µM*,4µM*,21µM*,x,x,2.5µM*
CCCSc1nnc(Nc2ccccc2C)s1,19µM*,28%,u,-7%,u,2.8µM*
Cc1cc(C2=NNC(=NCc3ccccc3)SC2)c(C)n1-c1c(C)n(C)n(-c2ccccc2)c1=O,5%,-1%,3%,1%,-1%,-1%
Cc1[nH]n(C(N)=S)c(=O)c1N=Nc1cccc(Cl)c1,5.4µM*,u,u,x,x,u
COc1ccc(-c2nnn(CC(=O)OC3CCCCC3)n2)cc1OC,-10%,0%,2%,x,x,-3%
N#Cc1ccsc1NC(=O)CCc1ccccc1,15µM*,0%,u,-15%,13µM*,u
COc1cc2c(cc1OC)C(COc1ccc3c(C)cc(=O)oc3c1)N(C(=O)c1cccc(C)c1)CC2 (stereo not given),0%,x,x,x,9%,x
Cc1ccc(CNC(=O)CSc2c(C(C)C)cnc3c2c(=O)n(C)c(=O)n3C)cc1,-3%,x,x,x,x,x
SMILES,FLuc modulator,NPC1 promoter act,ELG1 genotoxic,Luc counter,SMN2 splice enh,Rab9 promoter act
Cc1ccc(CNC(=O)C2CCCN(S(=O)(=O)c3cccc4nsnc34)C2)cc1 (stereo not given),0%,x,x,x,9%,x
CCC(=O)Nc1nnc(S(=O)(=O)N(C)Cc2ccc(Cl)cc2)s1,-10%,x,x,x,x,x
Cc1ccc(OCC(=O)Nc2cc(NC(=O)COc3ccc(C)c(C)c3)cc(C(=O)O)c2)cc1C,u,-7%,10%,x,x,1%
Cc1ccc(C(=O)Nc2nnc(S(=O)(=O)N(C)Cc3ccc(F)cc3)s2)cc1,-18%,x,x,x,x,x
O=C(COC(=O)c1ccccc1Br)Nc1ccc(F)cc1,19µM*,-2%,u,-1%,11%,7%
Cc1ccc(OCc2cc(C(=O)N3CCN(c4ccccc4)CC3)no2)cc1C,6µM*,2.5µM*,3.7µM*,x,x,2µM*
O=C(NN=C1CCCC1)c1n[nH]c2c1CCC2,u,13%,u,u,x,24%
O=C(O)c1cc(N/N=C/c2cccc3ccccc23)ccc1Cl,7.6µM*,0.79µM*,u,x,x,1.4µM*
CC(C)c1ccc(C(=O)N/N=C/c2cccc(Cl)c2Cl)cc1,8.5µM*,u,0%,-1%,5%,u
CCc1ccc(Nc2cc(C(=O)NCCCN3CCOCC3)c3ccccc3n2)cc1,19µM*,-1%,-12%,-4%,-6%,7%
O=C1/C(=C/c2ccc(F)cc2)CCC1C1CCCC1 (stereo not given),0.67µM*,u,u,-4%,10%,26%
COc1cc(/C=C2/C(=O)NN(c3ccc(Cl)cc3)C2=O)cc(Br)c1O,27µM*,1%,-4%,x,x,0%
COc1ccc(N/N=C(\C#N)C(=N)N2CCOCC2)cc1,u,20%,18µM*,-2%,15%,24%
CSCCC(NC(=O)c1ccc(C(C)(C)C)cc1)C(=O)OCC(=O)N1CCCC1=O (stereo not given),21µM*,-1%,0%,x,x,-1%
S=c1[nH]nc(-c2cc(-c3ccccc3)n[nH]2)n1/N=C/C=C/c1ccco1,13µM*,-3%,5%,x,x,0%
C/C(=N\NC(=O)c1ccc(CSc2nncn2C)cc1)c1ccc(Cl)cc1,-12%,0%,6%,0%,10%,-4%
O=S(=O)(Cc1cc(-c2ccc(Cl)cc2)no1)c1ccccc1,u,u,9.2µM*,-1%,13µM*,3.5µM*
Cc1occc1C(=O)Nc1cccc2ccccc12,2.7µM*,2µM*,5.8µM*,-25%,3.2µM*,1.6µM*
Clc1ccc(/C=C/c2nc3ccccc3[nH]2)cc1,0.076µM*,0.1µM*,0.58µM*,13µM*,0.79µM*,0.2µM*
Nc1ccc(-c2nnn(Cc3ccccc3F)n2)cc1,15µM*,u,u,x,x,u
Nc1nc(NC(=O)c2ccc(Cl)cc2)nn1-c1ccccc1,19µM*,8%,-3%,0%,17%,10%
COc1ccc(NC(=O)NCCn2nnc3cc(S(=O)(=O)N(C)C)ccc32)cc1,-2%,x,x,x,x,x
O=C(Nc1nc2nc(-c3ccccc3)cc(=O)n2[nH]1)c1ccc(F)cc1,u,5%,x,x,-3%,20%
COc1ccc(Nc2nc(N)nc(SCc3nnc(C)s3)n2)cc1,24µM*,26%,u,1%,u,u
Cc1ccc(S(=O)(=O)NCCSc2nnnn2-c2ccc(Cl)c(C(=O)O)c2)cc1,-20%,x,x,x,-11%,x
CC(C)(C)NC(=O)NC(=O)COc1ccc(Br)cc1Br,0.67µM*,1.3µM*,2.1µM*,-1%,6.3µM*,0.63µM*
Cn1cnnc1SCC(=O)Nc1ccc2nc(SCc3cccc4ccccc34)sc2c1,-4%,1%,-9%,-5%,-21%,0%
